The values below come from PubChem BioAssay (NCI).

Compounds without any hit were thinned out: in the full panel of roughly 83,000, 20% have a hit.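 Assay: single dose, 48 h. Readout: percent growth (0 = no net growth; negative = cell death). Active: <10.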 A number with no mark means an inactive call. Calls of active or inactive are those of the source.

Some test systems named below: HCT-15 colon; HT29 colon; SNB-75 CNS; SNB-19 CNS; U251 CNS; PC-3 prostate; SK-MEL-5 melanoma; UACC-62 melanoma; LOX IMVI melanoma; SK-MEL-28 melanoma; SK-MEL-2 melanoma; SN12C renal; UO-31 renal; TK-10 renal; ACHN renal; CAKI-1 renal; A498 renal; CCRF-CEM leukemia; MOLT-4 leukemia.
Common to all, as to test: NCI-60 one-dose screen, 48 h (100 = growth as untreated, 0 = no growth, -100 = all killed)
Conditions in all cases: 10 µM unless noted

For the compound `Cc1ccc(Cn2c(-c3nonc3N)nc3ccccc32)cc1`, the growth with HCT-15 colon is 50.5%; in the test on HT29 colon it was 46.3%; in the test on SNB-75 CNS it was 57.4%; in the test with SNB-19 CNS, 91%; in the test with U251 CNS it was 77.5%; with PC-3 prostate, 72.2%. For the same compound, the growth in the test on SK-MEL-5 melanoma is 76.2%; in the test on UACC-62 melanoma, 77.7%; with LOX IMVI melanoma, 71.7%; in the test with SK-MEL-28 melanoma it was 90%; with SK-MEL-2 melanoma it was 78.2%; with SN12C renal, 96.3%. The growth was 66.2% in the test on UO-31 renal; 90.4% in the test with TK-10 renal; 92.3% in the test on ACHN renal; 69.7% in the test on CAKI-1 renal; 40.4% in the test on A498 renal; 67.2% in the test with CCRF-CEM leukemia. For the same compound, the growth in the test on MOLT-4 leukemia is 56.2%.

As for `COc1cc(CCn2nnc3c(Nc4ccc(N5CCOCC5)cc4)ncnc32)cc(OC)c1`, the growth in the test on HCT-15 colon was 93.6%; in the test on HT29 colon, 99.3%; in the test with SNB-75 CNS it was 94.2%; in the test on SNB-19 CNS, 93.3%; with U251 CNS, 95.6%; with PC-3 prostate, 72.1%. Moreover, the growth in the test with SK-MEL-5 melanoma is 93.6%; with UACC-62 melanoma it was 91.5%; in the test on LOX IMVI melanoma, 97.5%; in the test with SK-MEL-28 melanoma, 97%; with SK-MEL-2 melanoma it was 115%; in the test with SN12C renal it was 103%. Also, the growth was 86.9% in the test on UO-31 renal; 123% with TK-10 renal; 97.4% in the test on ACHN renal; 93.9% in the test with CAKI-1 renal; 80.4% in the test with A498 renal; 84.5% with CCRF-CEM leukemia. The growth in the test on MOLT-4 leukemia is 76.4%.

For the compound `CCC(C)NCC(=O)O` (centres undefined), the growth with HCT-15 colon was 88.5%; in the test on HT29 colon it was 78.8%; in the test with SNB-75 CNS, 90.9%; in the test with SNB-19 CNS, 107%; with U251 CNS it was 98.7%; in the test with PC-3 prostate, 102%. The growth with SK-MEL-5 melanoma was 97.5%; in the test with UACC-62 melanoma, 108%; in the test with LOX IMVI melanoma it was 109%; with SK-MEL-28 melanoma it was 104%; in the test on SK-MEL-2 melanoma, 85.6%; in the test on SN12C renal, 110%. Moreover, the growth is 98.4% with UO-31 renal; 107% in the test on TK-10 renal; 97.7% with ACHN renal; 97.7% with CAKI-1 renal; 107% in the test with A498 renal; 106% in the test with MOLT-4 leukemia.

As to `COc1cc2oc(-c3cccc(NC(=O)Nc4ccc5c(c4)OCO5)c3)cc(=O)c2c(OC)c1OC`, the growth was 42.1% in the test on HCT-15 colon; 48.2% in the test on HT29 colon; 21.4% in the test on SNB-75 CNS; 83.5% with SNB-19 CNS; 62.1% in the test on U251 CNS; 45.6% in the test on PC-3 prostate. Further, the growth in the test with SK-MEL-5 melanoma was 45.6%; in the test on UACC-62 melanoma it was 62.1%; with LOX IMVI melanoma, 38.9%; with SK-MEL-28 melanoma, 74.2%; with SK-MEL-2 melanoma, 71.7%; with SN12C renal, 49.5%. In addition, the growth with UO-31 renal was 17.8%; in the test with TK-10 renal it was 56%; with ACHN renal, 47.1%; in the test on CAKI-1 renal, 48.6%; in the test on A498 renal it was 77.1%; in the test on MOLT-4 leukemia, 54.8%.

Take `C=C1C(=O)O[C@H]2[C@H](O)[C@@H](C)CCC/C(C)=C/CC[C@@]3(C)O[C@@H]3C[C@@H]12`: the growth with HCT-15 colon was 96.3%; with HT29 colon it was 99.6%; with SNB-75 CNS, 75.7%; in the test on SNB-19 CNS, 88%; in the test on U251 CNS it was 97.3%; in the test with PC-3 prostate it was 46.5%. For the same compound, the growth with SK-MEL-5 melanoma was 91.5%; in the test with UACC-62 melanoma, 89%; in the test with LOX IMVI melanoma it was 92%; in the test on SK-MEL-28 melanoma it was 95.1%; in the test on SK-MEL-2 melanoma, 90.4%; in the test with SN12C renal, 91.2%. Moreover, the growth with UO-31 renal is 77.4%; in the test on TK-10 renal, 81%; in the test on ACHN renal it was 96%; in the test with CAKI-1 renal, 74.8%; in the test on A498 renal, 91.8%; in the test on MOLT-4 leukemia, 78.6%.

On to `C=CCn1c(C)nc2ccc(Nc3nc(Nc4ccc(F)cc4)nc4ccccc34)cc21`, for which the growth in the test on HCT-15 colon was 34.5%; in the test with HT29 colon it was 18.7%; in the test with SNB-75 CNS it was 54.6%; with SNB-19 CNS, 96.5%; in the test with U251 CNS it was 59.6%; in the test on PC-3 prostate, 42.1%. Also, the growth was 33.3% in the test on SK-MEL-5 melanoma; 63.2% in the test with UACC-62 melanoma; 45.3% in the test with LOX IMVI melanoma; 72% in the test with SK-MEL-28 melanoma; 58.1% with SK-MEL-2 melanoma; 66.2% in the test with SN12C renal. The growth was 37.4% in the test with UO-31 renal; 82.3% in the test on TK-10 renal; 67.6% in the test on ACHN renal; 58.2% with CAKI-1 renal; 22.5% in the test with CCRF-CEM leukemia; -5.55% (active) with MOLT-4 leukemia.

`COc1cc(NC(=O)c2cc3ccccc3nc2Nc2ccc(F)cc2)cc(OC)c1OC`: the growth in the test on HCT-15 colon is 31.8%; with HT29 colon, 69.3%; in the test on SNB-75 CNS, 60.7%; in the test on SNB-19 CNS it was 61.1%; in the test with U251 CNS, 35.3%; with PC-3 prostate, 13.2%. The growth was -13.8% (active) in the test with SK-MEL-5 melanoma; 37.5% with UACC-62 melanoma; 32.6% with LOX IMVI melanoma; 54.2% with SK-MEL-28 melanoma; 63.4% in the test with SK-MEL-2 melanoma; 62.3% with SN12C renal. For the same compound, the growth in the test with UO-31 renal was 46.7%; in the test with TK-10 renal, 65.3%; in the test on ACHN renal, 42.9%; with CAKI-1 renal, 52.4%; with CCRF-CEM leukemia it was 42.1%; in the test with MOLT-4 leukemia it was 12.4%.

As to `O=c1[nH]c(-c2cn(-c3ccc(Cl)cc3)nn2)nc2ccccc12`, the growth with HCT-15 colon was 101%; in the test with HT29 colon it was 72.3%; with SNB-75 CNS it was -9.19% (active); in the test on SNB-19 CNS, 72.8%; with U251 CNS, 74.5%; in the test on PC-3 prostate, 74.8%. Moreover, the growth in the test with SK-MEL-5 melanoma was 79%; in the test on UACC-62 melanoma, 60.9%; with LOX IMVI melanoma, 90.8%; in the test with SK-MEL-28 melanoma, 58.1%; in the test with SK-MEL-2 melanoma, 77.2%; in the test with SN12C renal, 71.9%. Moreover, the growth in the test on UO-31 renal is 46.1%; with TK-10 renal it was 80.6%; in the test with ACHN renal it was 42.5%; in the test with CAKI-1 renal, 84.2%; with A498 renal, 24.7%; in the test with MOLT-4 leukemia it was 93.7%.

As to `CCCCCCCCCCCCNC(=S)N/N=C/c1ccc(Cl)c(Cl)c1`, the growth is 87.2% in the test on HCT-15 colon; 82.2% in the test with HT29 colon; 96.8% in the test with SNB-75 CNS; 114% with SNB-19 CNS; 108% in the test on U251 CNS; 107% in the test on PC-3 prostate. Besides, the growth was 99% with SK-MEL-5 melanoma; 95.5% with UACC-62 melanoma; 120% with LOX IMVI melanoma; 104% in the test with SK-MEL-28 melanoma; 99.8% in the test on SK-MEL-2 melanoma; 101% in the test with SN12C renal. For the same compound, the growth was 89.2% in the test with UO-31 renal; 143% in the test with TK-10 renal; 94.9% with ACHN renal; 101% in the test on CAKI-1 renal; 112% in the test with A498 renal; 93.8% with MOLT-4 leukemia.
